Compound activity: PubChem, several laboratories
NLRP3 yeast inh = inhibitors of NALP3 inflammasome in yeast | Yeast reconstituted NLRP3/ASC/caspase-1, beta-gal luminescence, 24 h | inhibition, % at 10 µM | 330,000 tested, 0.39% active | AID 2825;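 active = inhibition of 50% or more; inactive = inhibition below 50%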
NALP1 inh = NALP1 inhibition | inhibition, % at 10 µM | S. cerevisiae NALP1/ASC/caspase-1 growth, X-gal OD620, 72 h | 280,000 tested, 0.61% active; in the data active = inhibition mostly above about 24%, no sharp cut-off; inactive = mostly below about 32%
PERK inhibitor = human PERK inhibition, primary cell-based screen. CHO PERK-DD fusion, SEAP luminescence translation reporter. Q9NZJ5. AID 1416. inhibition, % at 5.6 µM. 220,000 tested, 0.17% active;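 active = inhibition above the mean inhibition of all tested compounds plus 3 SD, set separately per screening campaign, cut at about 2.9% in these data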;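 note: PERK kinase domain activated by AP20187 dimerizer at 100 nM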
Yeast superoxide = caloric restriction mimetics inhibiting age-related superoxide in yeast; S. cerevisiae aged cells, superoxide DHE fluorescence; hits give low values; superoxide response (% of plate mean), % at 10 µM; AID 2690; 330,000 tested, 0.18% active;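 active = superoxide response under a set limit, about three screen SD below normal, cut at about 65% in these data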;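 note: yeast aged for seven days with compound at 30 °C before DHE staining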
Rce1 inh = blocks yeast Ras-converting enzyme | calls only | 290,000 tested, 0.27% active | yeast membranes, quenched prenylated peptide cleavage fluorescence;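 active = fall in fluorescence gain of 50% or more versus controls, with final raw signal at or below 3038400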
Target sequence (Q03530 whole entry, looked up): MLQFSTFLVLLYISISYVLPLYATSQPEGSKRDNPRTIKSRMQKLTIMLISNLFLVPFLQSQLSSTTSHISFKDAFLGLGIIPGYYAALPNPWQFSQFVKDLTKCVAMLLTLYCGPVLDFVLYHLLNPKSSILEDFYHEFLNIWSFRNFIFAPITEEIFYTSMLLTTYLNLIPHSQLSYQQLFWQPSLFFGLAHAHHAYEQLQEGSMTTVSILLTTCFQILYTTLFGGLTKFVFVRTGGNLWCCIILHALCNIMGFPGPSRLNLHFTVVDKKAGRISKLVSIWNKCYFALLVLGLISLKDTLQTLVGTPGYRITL
V-ATPase pH = yeast V-ATPase proton transport regulation by pHLuorin | S. cerevisiae, pHLuorin cytosolic pH fluorescence | response, % at 10 µM | 350,000 tested, 0.37% active | AID 504577; in the data active = response mostly above about 7.3%, no sharp cut-off; inactive = mostly below about 5.4%; note: actives read high
V-ATPase pH SP = yeast V-ATPase proton transport regulation | S. cerevisiae pHLuorin cytosolic pH | 980 tested, 2% active | shares compounds with V-ATPase pH | response, % at 10 µM; in the data active = response above about 24%
Hits are given with their value; 0 = inactive; - = no result shown; + = active, no number. A selection: hits, their analogues and other compounds. The true share with any hit is near 1.6%.

SMILES	NLRP3 yeast inh	NALP1 inh	PERK inhibitor	Yeast superoxide	Rce1 inh	V-ATPase pH	V-ATPase pH SP
Clc1cccc(CSC2=NCCCN2)c1	0	0	0	0	0	0	0
COCCn1c(SCC(=O)OC(C)C)nnc1-c1ccccc1	0	0	0	0	0	9.9	0
O=C(O)c1cccc(NC(=O)c2ccccc2)c1	-	-	-	-	-	0	-
CCCC(=O)Nc1ccc(C(=O)Nc2cccc(OC)c2)cc1	0	0	0	0	-	9.7	0
COCCn1c(SCC(=O)NNC(=O)c2ccccc2)nc2ccccc21	0	-	-	0	-	11.8	0
Cc1ccc(NC(=O)CSc2nnc(Cc3ccccc3)c(=O)[nH]2)c(C)c1	0	-	-	0	0	10.6	0
Cc1cc2c(cc(C(=O)N3CCC(C(=O)N4CCCC4)CC3)n2Cc2c(F)cccc2Cl)o1	0	0	0	0	0	10	0
CC12CCC(CC1O)C2C(=O)O (stereo unspecified)	-	-	-	-	-	0	-
COc1cccc(C2=CC(=O)C(C(C)(C)C)N2C(C)(C)C)c1 (stereo unspecified)	-	-	-	-	-	0	-
CC(=O)NC(CC(=O)OCC(=O)c1c(N)n(C)c(=O)n(C)c1=O)c1ccccc1 (stereo unspecified)	0	0	0	0	0	11.4	0
COc1ccccc1N1CC(C(=O)OCC(=O)c2c(N)n(C)c(=O)n(C)c2=O)CC1=O (stereo unspecified)	-	-	-	-	-	0	-
CC(C)c1ccc(CNc2ccc(N3CCOCC3)cc2)cc1	0	0	0	0	0	0	-
COc1ccc(S(=O)(=O)N(CC(=O)N2CCN(C)CC2)c2ccc(C)cc2)cc1OC	0	0	0	0	0	12	0
COc1cc(C(=O)NNC(=S)NC(=O)c2ccc(Cl)cc2)cc(OC)c1OC	0	0	0	0	0	0	-
O=C(COC(=O)c1cnc(Cl)c(Cl)c1)NCCC1=CCCCC1	0	0	0	0	0	65	0
COc1ccc(-c2cc(C(=O)NCCCn3ccnc3)no2)cc1OC	0	0	0	0	0	12	0
CCOC(=O)Cc1cc(=O)n2[nH]c(C)c(-c3ccccc3)c2n1	0	0	0	0	0	0	-
CC1=C(C(=O)N(C)C)CC(CC(=O)NCc2cccs2)C(=O)N1CCC1=CCCCC1 (stereo unspecified)	-	-	-	-	-	0	-
CC(Oc1ccccc1)C(=O)NC1=NCCS1 (stereo unspecified)	0	0	0	0	0	7.3	0
COCCN(C(=O)COC(=O)CCn1c(C)csc1=O)c1c(N)n(Cc2ccccc2)c(=O)[nH]c1=O	0	-	-	0	0	15	0
CCn1cc(S(=O)(=O)N2CCN(Cc3cccc(Cl)c3)CC2)cn1	0	0	0	0	0	6.1	0
N#CC(C#N)=c1ccc2c(c1)N1C3=C(CCCC3)CC3CCCCC31N=2 (stereo unspecified)	0	0	0	0	0	0	-
Nc1nc(N=Nc2ccc(O)cc2)cc(=O)[nH]1	-	-	-	-	-	0	-
COc1ccc2c(c1)C(CC(=O)NN)CCC2 (stereo unspecified)	-	-	-	-	-	12.6	0
C=C1C(=O)N(C)CCC1C(CC)C(=O)OC (stereo unspecified)	-	-	-	-	-	0	-
SMILES	NLRP3 yeast inh	NALP1 inh	PERK inhibitor	Yeast superoxide	Rce1 inh	V-ATPase pH	V-ATPase pH SP
CCOc1cc(/C=N/NC(=O)c2cccc(S(=O)(=O)N3CCCC3)c2)ccc1OCC(=O)N(C)C	0	-	-	0	0	19	0
Cc1cccc2sc(N(CCCN(C)C)C(=O)c3ccc(Cl)s3)nc12	0	0	0	0	0	11	0
COc1ccc(CSC2=NCCN2)cc1Cl	0	0	0	0	0	0	-
O=C(OCc1ccccc1)N1CCC2CC1c1ccc(N3CCNCC3)cc12 (stereo unspecified)	-	-	-	-	-	0	-
CC[C@H]1OC(=O)[C@H](C)[C@@H](O[C@H]2C[C@@](C)(OC)[C@@H](O)[C@H](C)O2)[C@H](C)[C@@H](O[C@@H]2O[C@H](C)C[C@H](N(C)C)[C@H]2O)[C@](C)(O)C[C@@H](C)C(=O)[C@H](C)[C@@H](O)[C@]1(C)O	-	0	-	0	0	0	-
Cc1ccsc1-c1nc(CN(C)C(C2CC2)C2CC2)c(C)o1	0	0	0	0	0	18	0
Clc1ccccc1CNCc1ccc2c(c1)OCO2	-	-	-	-	-	0	-
CCn1c(=N)n(CC(O)c2ccccc2)c2ccccc21 (stereo unspecified)	0	0	0	0	0	28	0
O=C(CN1CCc2ccccc2C1)Nc1ccccc1Cl	0	0	-	0	0	0	-
C[C@H]1CN([C@@H](C)CO)C(=O)CCCn2cc(nn2)CO[C@@H]1CN(C)C(=O)Cc1ccccc1	-	-	-	-	-	0	-
